Our source for the composite z-score, z-score and composite Z-score values is PubChem BioAssay.

Assay [1] deals with Human papillomavirus type 1a protein E7 (residues 44-93). Kind of assay: HPV1a E7 fragment binders on microarrays, primary screen, biochemical, small-molecule microarray, residues 44-93, 635 nm fluorescence (AID 1108).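 Also: E7 fragment applied at 1 µg/mL in TBST for 1 h at 4 C; score combines spot fluorescence with its signal to noise ratio.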 To be noted: small-molecule microarray binding, fluorescence 635 nm; higher = more signal.
Assay [2] can be described thus: modulators of HCV replicon luciferase signal, primary screen, HCV replication inhibitor project, Huh7 cells, luciferase reporter (AID 1109).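 Also: huh7 hepatoma cells harbouring a luciferase neomycin HCV replicon reporter; luciferase luminescence as measure of HCV replicon replication; test concentration not given here.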 To be noted: 48 h, higher = more signal. Background: A replicon is a self-replicating genome or part of one, used to study replication in cells.
Assay [3] deals with Left-right determination factor 2 (Homo sapiens) (UniProt O00292). As to the kind of experiment: LEFTY2 binders on small-molecule microarrays, primary screen, biochemical, small-molecule microarray, 635 nm fluorescence scan (AID 1110). To be noted: LEFTY2 binding, higher = more signal.
For assay [4], the target named is Calmodulin-1 (Homo sapiens) (UniProt P0DP23). Kind of assay: CALM1 binders on microarrays, EGTA buffer, profiling panel, biochemical, small-molecule microarray, Cy5-labelled CALM1 (AID 1111).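 Also: labelled calmodulin applied in Tris saline Tween buffer holding calcium plus EGTA and DTT.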 To be noted: Cy5-CALM1 binding fluorescence, higher = more signal.
Assay [5] shares this target. Kind of assay: calcium-bound CALM1 binders on microarrays, profiling panel, artefact control for SMM control-protein annotation, biochemical, small-molecule microarray, Cy5-labelled CALM1, plus calcium (AID 1112).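 Also: score merges spot fluorescence with signal to noise from triplicate slides.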 The note with it: Cy5-CALM1 binding fluorescence, higher = more signal.
Assay [6] in a line: small-molecule microarray binders of probe aWnt5a, primary screen, biochemical, biotinylated probe, 635/667 nm fluorescence (AID 1113).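 Also: score merges 667 nm fluorescence intensity with signal-to-noise per printed feature.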 The note with it: higher = more signal.
Assay [7] can be described thus: small-molecule microarray binders of probe aShh, primary screen, biochemical, biotinylated probe, 635/667 nm fluorescence (AID 1114).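 Also: probe is biotin-labelled aShh protein from a stem cell growth factor screen; measures binding of labelled protein to compounds printed on the slide; score merges feature fluorescence at 667 nm with signal-to-noise.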 The note with it: higher = more signal.
The nature of assay [8]: small-molecule microarray binders of probe aNog, primary screen, biochemical, biotinylated probe, 635/667 nm fluorescence (AID 1115).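 Also: probe is biotinylated aNog protein used at 0.15 µg/mL for 1 h at 4 C; z-score combines 667 nm fluorescence of each spot with its signal to noise.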 To be noted: higher = more signal.
Assay [9] concerns the target Torsin-1A-interacting protein 1 (Homo sapiens) (UniProt Q5JTV8). Kind of assay: LAP1 binders from COS7 cell lysate, primary screen, small-molecule microarray, 635/667 nm fluorescence (AID 1116). To be noted: COS7-hLAP1 lysate binding, 635 nm fluorescence, higher = more signal.
Assay [10] addresses Alpha-bungarotoxin (Bungarus multicinctus) (UniProt P60615). As to the kind of experiment: alpha-bungarotoxin binders on microarray, profiling panel, artefact control for SMM control protein annotation, biochemical, small-molecule microarray, Alexa647 label, 635/667 nm fluorescence (AID 1117). To be noted: alpha-BTX-A647 binding fluorescence, higher = more signal.
Assay [11] deals with Albumin (Bos taurus) (UniProt P02769). As to the kind of experiment: bovine serum albumin binders on microarray, profiling panel, artefact control for SMM control protein annotation, biochemical, small-molecule microarray, Alexa647 label, 635/667 nm fluorescence (AID 1118).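 Also: score merges 667 nm emission intensity and signal-to-noise per printed compound spot.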 To be noted: BSA-A647 binding, fluorescence 635 nm, higher = more signal.
A short description of assay [12]: small-molecule microarray binders of probe aXIP, primary screen, biochemical, NeuroSMM set, 635/667 nm fluorescence (AID 1119).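 Also: probe is the protein aXip251-270 applied at 1 µg/mL to compound-printed slides; binding of probe to printed compounds measured as 667 nm fluorescence plus signal to noise.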 The note with it: higher = more signal, called active from +8 up or from −8 down.
A short description of assay [13]: small-molecule binders of probe aNOTCH3, primary screen, biochemical, small-molecule microarray, 635/667 nm fluorescence (AID 1120).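 Also: probe is a biotin-tagged antibody raised against NOTCH3 rather than NOTCH3 protein; score merges spot fluorescence near 667 nm with spot signal to noise.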 To be noted: higher = more signal.
Assay [14] can be described thus: small-molecule binders of probe aNOTCH2, primary screen, biochemical, small-molecule microarray, 635/667 nm fluorescence (AID 1121).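 Also: score merges feature fluorescence read at 667 nm with its signal to noise.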 To be noted: higher = more signal.
Assay [15] addresses Carbonic anhydrase 2 (Homo sapiens) (UniProt P00918). As to the kind of experiment: CAII small-molecule binders, profiling panel, biochemical, small-molecule microarray, Alexa647-labelled CAII (AID 1122). The note with it: CAII-A647 binding fluorescence, higher = more signal.
Assay [16] is described as follows: COS7 lysate on small-molecule microarray, probe aHis, 635 nm (AID 1123).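 Also: z-score combines 667nm fluorescence intensity with signal-to-noise per printed compound spot.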 To be noted: COS7 cell lysate, fluorescence, higher = more signal.
A short description of assay [17]: compound binding in COS7 lysate, probe aLAP1, primary screen, cell lysate, small-molecule microarray (AID 1124).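 Also: lysate comes from COS7 cells expressing LAP1 and is applied at 0.3 µg/mL; score merges spot fluorescence near 667 nm with signal-to-noise over triplicate slides.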 The note with it: probe aLAP1, fluorescence, higher = more signal.
Assay [18] relates to Sam68 (KHDRBS1). As to the kind of experiment: Sam68 small-molecule binders, primary screen, biochemical, small-molecule microarray, 635 nm fluorescence (AID 1125).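 Also: score merges 667 nm channel intensity with signal to noise over triplicate slides.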 The note with it: small-molecule microarray binding, higher = more signal.
For assay [19], the system named is Chordin-like protein 2 (CHRDL2). Kind of assay: CHRDL2 small-molecule binders, primary screen, biochemical, small-molecule microarray, 635 nm fluorescence (AID 1126).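 Also: printed compound slides probed with Chrdl2 protein at 4 µg/mL for 1 h at 4 C; score merges 667 nm emission intensity with signal to noise over three replicate slides.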 To be noted: small-molecule microarray binding, fluorescence 635 nm; higher = more signal.
The target of assay [20] is Concanavalin-A (Canavalia ensiformis) (UniProt P02866). Kind of assay: ConA small-molecule binders, primary screen, artefact control for SMM control protein annotation, biochemical, small-molecule microarray, Alexa647 label, 635 nm (AID 1127).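 Also: z combines 667 nm emission intensity with signal-to-noise across three replicate slides.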 The note with it: ConA-A647 binding fluorescence, higher = more signal.

Active and inactive are the calls of the source.

Chain of Albumin (Bos taurus) (P02769 whole entry, looked up): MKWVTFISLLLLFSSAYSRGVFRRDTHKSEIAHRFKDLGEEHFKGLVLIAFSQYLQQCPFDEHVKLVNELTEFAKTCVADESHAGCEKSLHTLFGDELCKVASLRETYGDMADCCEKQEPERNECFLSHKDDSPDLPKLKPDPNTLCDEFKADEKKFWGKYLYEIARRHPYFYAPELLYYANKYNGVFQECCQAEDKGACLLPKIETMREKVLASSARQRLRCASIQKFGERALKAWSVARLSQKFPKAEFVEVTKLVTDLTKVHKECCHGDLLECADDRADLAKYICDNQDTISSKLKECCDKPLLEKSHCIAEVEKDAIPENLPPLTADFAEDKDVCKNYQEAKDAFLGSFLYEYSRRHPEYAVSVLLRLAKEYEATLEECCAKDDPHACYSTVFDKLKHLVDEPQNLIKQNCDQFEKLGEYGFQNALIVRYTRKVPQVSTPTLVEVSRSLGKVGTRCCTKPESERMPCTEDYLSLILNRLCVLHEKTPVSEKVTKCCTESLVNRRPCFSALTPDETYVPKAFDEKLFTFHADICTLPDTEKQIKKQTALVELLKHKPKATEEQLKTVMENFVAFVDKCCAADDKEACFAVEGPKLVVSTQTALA
Chain of Alpha-bungarotoxin (Bungarus multicinctus) (P60615 whole entry, looked up): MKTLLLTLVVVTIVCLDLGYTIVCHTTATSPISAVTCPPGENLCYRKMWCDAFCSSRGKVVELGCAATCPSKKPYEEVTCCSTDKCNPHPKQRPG
Chain of Concanavalin-A (Canavalia ensiformis) (P02866 whole entry, looked up): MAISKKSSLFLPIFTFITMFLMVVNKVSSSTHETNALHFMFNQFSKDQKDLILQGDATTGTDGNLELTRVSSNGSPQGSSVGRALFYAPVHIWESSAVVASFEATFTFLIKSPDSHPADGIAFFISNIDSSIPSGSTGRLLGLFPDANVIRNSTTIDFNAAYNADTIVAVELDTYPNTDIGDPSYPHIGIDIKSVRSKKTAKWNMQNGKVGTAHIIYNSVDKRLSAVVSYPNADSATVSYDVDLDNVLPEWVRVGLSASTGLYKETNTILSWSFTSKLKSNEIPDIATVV
Chain of Left-right determination factor 2 (Homo sapiens) (O00292 whole entry, looked up): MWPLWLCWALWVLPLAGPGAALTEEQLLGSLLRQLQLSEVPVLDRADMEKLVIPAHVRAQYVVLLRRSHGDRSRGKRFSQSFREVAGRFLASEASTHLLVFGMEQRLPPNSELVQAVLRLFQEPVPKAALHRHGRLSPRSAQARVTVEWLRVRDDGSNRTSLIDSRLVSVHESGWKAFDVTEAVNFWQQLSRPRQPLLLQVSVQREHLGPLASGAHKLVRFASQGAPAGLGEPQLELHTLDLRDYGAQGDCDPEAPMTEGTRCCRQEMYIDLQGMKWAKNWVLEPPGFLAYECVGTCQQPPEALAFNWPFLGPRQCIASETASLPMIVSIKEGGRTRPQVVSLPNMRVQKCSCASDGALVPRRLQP
Chain of Torsin-1A-interacting protein 1 (Homo sapiens) (Q5JTV8 whole entry, looked up): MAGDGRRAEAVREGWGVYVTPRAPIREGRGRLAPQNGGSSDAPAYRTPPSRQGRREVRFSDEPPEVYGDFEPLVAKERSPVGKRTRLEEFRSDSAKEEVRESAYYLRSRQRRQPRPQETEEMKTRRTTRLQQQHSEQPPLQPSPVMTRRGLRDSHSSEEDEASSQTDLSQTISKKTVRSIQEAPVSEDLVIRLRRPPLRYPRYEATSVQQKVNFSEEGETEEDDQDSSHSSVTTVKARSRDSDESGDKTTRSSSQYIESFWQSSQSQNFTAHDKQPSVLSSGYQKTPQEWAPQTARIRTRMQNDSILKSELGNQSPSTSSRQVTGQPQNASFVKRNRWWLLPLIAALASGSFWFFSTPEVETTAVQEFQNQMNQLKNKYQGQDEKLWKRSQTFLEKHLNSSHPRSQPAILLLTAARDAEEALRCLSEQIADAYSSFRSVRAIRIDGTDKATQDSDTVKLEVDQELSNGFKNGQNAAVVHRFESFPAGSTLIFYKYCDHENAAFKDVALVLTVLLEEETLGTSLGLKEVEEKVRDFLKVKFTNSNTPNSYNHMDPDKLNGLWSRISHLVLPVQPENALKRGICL

For the compound `CC(C)CCC[C@@H](C)[C@H]1CC[C@@]2(C)C3=C(CC[C@]12C)[C@@]1(C)CC[C@H](OC(=O)c2ccc(N)cc2)C(C)(C)C1CC3` (stereo not given in full), the composite z-score in [1] was 0.609; in [3] it was 1.2; in assay [4] it was -0.137; in assay [5], -0.674; in assay [6], -0.0545; in assay [7], 0.768. In addition, the composite z-score was -0.427 in assay [8]; 0.282 in assay [9]; 0.0506 in assay [10]; 0.0881 in assay [11]; 0.0406 in assay [13]; -0.207 in assay [14]. Further, the composite z-score in assay [15] is 0.0778; in assay [16] it was -0.221; in assay [17], -0.252; in assay [18], 0.401; in [19] it was 0.456; in [20], 0.462. Moreover, the z-score in assay [2] stood at 0.0533. For the same compound, the composite Z-score in [12] is -0.196 (inactive).
Consider `CCN(CC)c1ccc(N2CC=CC34O[C@@H]5/C=C\CCCOC(=O)C5[C@H]3C(=O)N(CCCCCO)[C@@H]4C2=O)cc1` (stereo not given in full), for which the composite z-score was -0.592 in assay [1]; -1.57 in assay [3]; -1.06 in assay [4]; -0.996 in assay [5]; -0.203 in assay [6]; -0.221 in assay [7]. For the same compound, the composite z-score is -0.254 in assay [8]; 0.424 in [9]; -1.04 in assay [10]; 0.567 in [11]; -0.402 in assay [13]; -0.198 in assay [14]. Further, the composite z-score in assay [15] is 0.342; in [16], -0.343; in assay [17] it was 0.0397; in [18], -1.83; in assay [19], -1.2; in assay [20], -0.518. The z-score in [2] is -0.376. Further, in assay [12], the composite Z-score is 0.226 (inactive).
For `CCCC[C@@H](O)C1=C(COc2ccccc2)Cn2c(=O)n(-c3ccccc3)c(=O)n2[C@H]1CO`, the composite z-score in assay [1] is -0.616; in [3], 0.0253; in assay [4] it was -0.634; in assay [5], -0.116; in assay [6], -0.124; in assay [7] it was -0.248. The composite z-score was -0.182 in assay [8]; -0.222 in [9]; -1.62 in assay [10]; -0.0711 in assay [11]; -0.187 in assay [13]; -0.148 in assay [14]. The composite z-score in assay [15] was -0.0781; in assay [16], 0.725; in assay [17], 0.148; in assay [18] it was -0.247; in assay [19], 0.0826; in assay [20] it was -0.494. For the same compound, the z-score in assay [2] was -1.52. In [12], the composite Z-score is -0.116 (inactive).
In the case of `COCCOC(=O)N1C(=O)[C@@]2(c3cc(C#CCNC(N)=O)ccc31)[C@H](C(N)=O)[C@H]1C(=O)O[C@H](c3ccccc3)[C@H](c3ccccc3)N1[C@@H]2c1ccc(OCCO)cc1`, the composite z-score in [1] was 1.29; in assay [3], 0.582; in [4] it was 0.701; in assay [5], 0.257; in assay [6] it was -0.1; in assay [7], -0.156. For the same compound, the composite z-score was 0.271 in assay [8]; 1.03 in assay [9]; 0.617 in assay [10]; -0.217 in [11]; 0.276 in assay [13]; -0.0979 in assay [14]. The composite z-score in [15] came out at 0.52; in assay [16], 0.475; in assay [17], 0.53; in assay [18], 0.815; in assay [19], 1.03; in assay [20] it was 1.09. Further, the z-score in assay [2] is -1.11. Besides, in assay [12], the composite Z-score was 0.462 (inactive).
With `C=C(/C(=C/C[C@@H](OC(C)=O)c1ccccc1OCCO)c1cnc2ccccc2c1)C(C)C`, the composite z-score in assay [1] is 0.0976; in assay [3], 0.0798; in assay [4], -0.353; in assay [5], -0.236; in assay [6], 0.122; in assay [7] it was 0.0328. The composite z-score in assay [8] is 0.291; in assay [9] it was 0.148; in assay [10] it was 1.01; in assay [11] it was 0.23; in assay [13] it was -0.0784; in assay [14], -0.0859. Further, the composite z-score in [15] was 0.571; in [16], 0.503; in assay [17], -0.0618; in [18], 0.778; in [19], 0.474; in [20] it was 0.871. The z-score in assay [2] was -1.61. The composite Z-score in assay [12] was 1.17 (inactive).
`COCCCNC(=O)[C@]1(Cc2ccccc2CN=[N+]=[N-])N=C(c2ccc(OCCCO)cc2)O[C@@H]1c1ccccc1CN=[N+]=[N-]`: the composite z-score in [1] is -0.113; in assay [3], 0.0705; in assay [4], 1.85; in [5], 0.945; in assay [6], 0.19; in assay [7], 0.417. Further, the composite z-score in assay [8] turned out to be 1.92; in [9], 2.09; in [10], 1.3; in assay [11] it was 0.864; in [13], 0.364; in assay [14] it was 0.309. The composite z-score was 0.613 in [15]; 2.28 in [16]; 1.09 in assay [17]; 1.29 in assay [18]; -0.0479 in assay [19]; 1 in [20]. The same compound showed a z-score in assay [2] of -2.54. Moreover, the composite Z-score in assay [12] was 0.701 (inactive).
